Results reported in PubChem BioAssay (NCI).
The panel holds about 83,000 compounds, 20% with a hit somewhere; the sample as a whole holds those more often.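 Growth was measured after 48 h exposure to one concentration of compound in 96-well plates. Values under 10 count as active.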 Unmarked numbers belong to inactive results. Calls of active or inactive are those of the source.

Columns and labels:
Assay in all cases: NCI-60 one-dose screen, 48 h (100 = growth as untreated, 0 = no growth, -100 = all killed)
Conditions in all cases: 10 µM
SR leukemia = system: SR leukemia
RPMI-8226 leukemia = system: RPMI-8226 leukemia
OVCAR-8 ovarian = system: OVCAR-8 ovarian
OVCAR-5 ovarian = system: OVCAR-5 ovarian
OVCAR-4 ovarian = system: OVCAR-4 ovarian
SK-OV-3 ovarian = system: SK-OV-3 ovarian
IGROV1 ovarian = system: IGROV1 ovarian
OVCAR-3 ovarian = system: OVCAR-3 ovarian
HS 578T breast = system: HS 578T breast
NCI/ADR-RES ovarian = system: NCI/ADR-RES ovarian

Structure (SMILES) | growth (SR leukemia) | growth (RPMI-8226 leukemia) | growth (OVCAR-8 ovarian) | growth (OVCAR-5 ovarian) [%] | growth (OVCAR-4 ovarian) | growth (SK-OV-3 ovarian) | growth (IGROV1 ovarian) [%] | growth (OVCAR-3 ovarian) | growth (HS 578T breast) | growth (NCI/ADR-RES ovarian)
N#CCc1ccc([N+](=O)[O-])cc1 | 105% | 109% | 89.5% | 119 | 111% | 101% | 135 | 117% | 98% | 106%
Cn1cnc2nc(Cl)nc(Cl)c21 | 27.9% | 23.4% | 24.3% | 59.8 | 42.4% | 61.2% | 30.3 | -27.8% (active) | 72.4% | 27.1%
CCOC(=O)CNN | 106% | 110% | 96.1% | 112 | 106% | 108% | 112 | 108% | 105% | 112%
O=[N+]([O-])c1ccccc1N=Nc1ccc(O)cc1O | 93% | 109% | 104% | 126 | 99.5% | 101% | 92.9 | 122% | 131% | 118%
CC(=Nc1ccccc1)C1=C(O)C(Cc2cccc(F)c2)NC1=O (stereo not given) | 0.385% (active) | 9.85% (active) | 1.8% (active) | 25.6 | 36.4% | 4.34% (active) | 13.8 | -36.1% (active) | 45.6% | 7.11% (active)
CCCCCCCCCCC(C)Br (stereo not given) | 93.8% | 101% | 108% | 104 | 109% | 98.3% | 106 | 108% | 116% | 105%
COCCOCCCl | 108% | 115% | 110% | 106 | 105% | 109% | 116 | 111% | 102% | 109%
CC(C)C1CCCCC1O (stereo not given) | 130% | 105% | 109% | 91 | 118% | 109% | 130 | 117% | 105% | 104%
COc1ccc(-c2cc3c(nn2)-c2ccccc2C3=O)cc1 | -21.8% (active) | 27.2% | -9.96% (active) | 83.7 | -26.1% (active) | 102% | 61.6 | -49.3% (active) | 103% | 60.9%
c1ccc(Sc2ccccc2)cc1 | 82.9% | 99.7% | 102% | 104 | 111% | 104% | 117 | 106% | 115% | 112%
OCC(O)C(O)C(O)C(O)/C=N/O (stereo not given) | 102% | 94.9% | 97.6% | 109 | 104% | 87.2% | 107 | 113% | 103% | 103%
O=[N+]([O-])c1ccc(/C=C/C=C/c2ccccc2)c(Cl)c1 | 95.2% | 87.6% | 98.8% | 102 | 82.5% | 98.8% | 88 | 105% | 87.7% | 108%
N=c1c(C(=O)OCc2ccccc2)ncc(CCl)n1O | 82.6% | 76.8% | 101% | 103 | 91.3% | 107% | 95 | 99.1% | 114% | 105%
COC(=O)C(O)c1ccccc1 (stereo not given) | 108% | 111% | 108% | 97.6 | 113% | 105% | 123 | 104% | 125% | 110%
Cc1nc2ccccc2c2nnc(SCC(=O)N(Cc3ccccc3)c3ccccc3)n12 | 67.6% | 78.8% | 100% | 95 | 91.7% | 93.8% | 71.6 | 93.4% | 93.9% | 96.1%
[O-][N+](=Nc1cccc(Cl)c1)c1cccc(Cl)c1 | 141% | 81.9% | 114% | 88.3 | 61.8% | 110% | 76.4 | 111% | 112% | 99%
Cc1cc(=O)[nH]c(NN=C2CCCC2)n1 | 103% | 107% | 112% | 99.4 | 114% | 103% | 107 | 110% | 121% | 121%
C[C@@H](c1ccccc1)[C@@H](C(=O)O)c1ccccc1 | 105% | 99.7% | 98.2% | 105 | 94.7% | 100% | 111 | 104% | 110% | 105%
Cc1cccc(C(=O)N(C(C)C)C(C)C)c1 | 110% | 93.1% | 100% | 98 | 104% | 92.4% | 103 | 107% | 90.6% | 102%
CNS(=O)(=O)c1ccc(Cl)c(Cl)c1 | 78.1% | 136% | 99.2% | 98.5 | 99.8% | 105% | 114 | 123% | 98.9% | 110%
CC(C)CCCC(=O)O | 89.4% | 105% | 114% | 100 | 96.8% | 108% | 104 | 114% | 103% | 109%
CCS(=O)(=O)c1cc(=O)[nH]c(=O)[nH]1 | 57.6% | 124% | 114% | 106 | 102% | 116% | 136 | 112% | 113% | 103%
CC(=O)c1c[nH]c2ccccc12 | 91.4% | 110% | 98.6% | 111 | 99.8% | 108% | 101 | 120% | 104% | 107%
O=[N+]([O-])c1ccc(N=Nc2ccccc2)cc1 | 97.9% | 98% | 104% | 97.7 | 107% | 113% | 89.8 | 107% | 119% | 94.8%
CCCCOC(OCCCC)c1ccccc1 | 103% | 110% | 108% | 107 | 109% | 115% | 115 | 105% | 111% | 97.9%
O=c1cc(-c2ccccc2)[nH]c2c1CCCC2 | 30.5% | 21.3% | 39.7% | 39.3 | 49.8% | 25.8% | 44.3 | 15.9% | 16.3% | -40.8% (active)
CC(C)(N)COS(=O)(=O)O | 103% | 102% | 102% | 107 | 105% | 96.5% | 108 | 104% | 99.8% | 114%
CCN(CC)CCCC(C)Nc1ccnc(/C=C/c2ccc(Cl)cc2)c1 (stereo not given) | -19% (active) | -26.3% (active) | 14.8% | 47.1 | 15.4% | 72.8% | 41.2 | 26.5% | 47.1% | 56.1%
Cc1ccc(Cl)cc1NC(=O)N(C)CCO | 113% | 97.4% | 112% | 111 | 136% | 114% | 93 | 130% | 236% | 112%
O=[N+]([O-])c1ccc(N=Nc2ccc(O)c3ccccc23)cc1 | 19.4% | 28.5% | 10.6% | 124 | 40.1% | 92% | 38.1 | -0.85% (active) | 1.22% (active) | 28.1%
